# Bioassay records (PubChem BioAssay)
# An excerpt weighted towards active compounds, which were near 0.9% of everything screened.
# SRC2 TRFRET art = counter-screen for PPARgamma SRC-2 recruitment agonists: TR-FRET artefact | hits give high values | TR-FRET ratio at 8 µM | 200,000 tested, 0.4% active
# PPARg SRC-2 ag = agonists of SRC-2 recruitment by human PPARgamma; PPARgamma LBD-SRC-2 recruitment, biochemical; activation, % at 8 µM; P37231; 200,000 tested, 0.34% active; in the data active means activation above about 22%
# Target sequence (P37231 whole entry, looked up, the tested form may be a part): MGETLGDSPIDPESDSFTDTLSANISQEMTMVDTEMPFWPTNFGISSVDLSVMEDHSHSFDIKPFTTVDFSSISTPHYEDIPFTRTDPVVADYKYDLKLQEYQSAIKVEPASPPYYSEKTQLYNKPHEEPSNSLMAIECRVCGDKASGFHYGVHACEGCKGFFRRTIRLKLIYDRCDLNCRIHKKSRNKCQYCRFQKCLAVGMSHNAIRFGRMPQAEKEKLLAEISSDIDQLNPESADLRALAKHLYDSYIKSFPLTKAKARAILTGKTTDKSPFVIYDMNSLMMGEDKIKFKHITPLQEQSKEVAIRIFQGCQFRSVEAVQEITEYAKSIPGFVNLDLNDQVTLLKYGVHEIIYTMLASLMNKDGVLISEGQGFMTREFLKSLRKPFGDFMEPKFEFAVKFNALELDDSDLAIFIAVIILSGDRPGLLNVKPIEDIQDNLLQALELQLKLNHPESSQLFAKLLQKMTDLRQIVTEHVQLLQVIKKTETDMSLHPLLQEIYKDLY
# SRC3 TRFRET art = flags TR-FRET format artefacts in PPARgamma SRC-3 recruitment agonist screen. TR-FRET ratio at 8 µM. TR-FRET artefact counter-screen, PPARgamma/SRC-3 format; hits give high values. 99,000 tested, 0.39% active. AID 1048
# PPARg SRC-3 ag = promotes SRC-3 coactivator recruitment by human PPARgamma; activation, % at 8 µM; 200,000 tested, 0.26% active; biochemical PPARgamma/SRC-3 coactivator recruitment assay; in the data active means activation above about 23%
# PPARg SRC1 recr = PPARgamma-driven SRC-1 recruitment agonism; activation, % at 8 µM; P37231; 200,000 tested, 0.41% active; PPARgamma-SRC-1 coactivator recruitment biochemical assay; in the data active means activation above about 19%
# SRC1 TRFRET art = flags TR-FRET format artefacts in PPARgamma SRC-1 recruitment agonist screen; TR-FRET detection artefact counter-screen, emission ratio; hits give high values; AID 1051; TR-FRET ratio at 8 µM; 99,000 tested, 0.34% active; in the data active means TR-FRET ratio above about 2300
# PPARg SRC2 conf = human PPARgamma SRC-2 recruitment agonism, confirmation. shares compounds with PPARg SRC-3 ag. AID 1297. 790 tested, 52% active. activation, % at 8 µM. biochemical SRC-2 recruitment by PPARgamma; in the data active means activation above about 22%
# PPARg SRC1 conf = confirmation of agonists of SRC-1 recruitment by human PPARgamma; shares compounds with PPARg SRC-3 ag; PPARgamma–SRC-1 coactivator recruitment biochemical assay; activation, % at 8 µM; 790 tested, 43% active; in the data active means activation above about 20%
# PPARg SRC3 ag = confirmation of agonists of SRC-3 recruitment by human PPARgamma | biochemical PPARgamma-SRC-3 coactivator recruitment, agonist mode | shares compounds with PPARg SRC-3 ag | activation, % at 8 µM | 790 tested, 29% active; in the data active means activation above about 24%
# A number is an active result; n = inactive; x = no result given. Unless noted, no stated cut-off is given here; in the data, active means TR-FRET ratio above about 2000; inactive means the rest.
SMILES,SRC2 TRFRET art,PPARg SRC-2 ag,SRC3 TRFRET art,PPARg SRC-3 ag,PPARg SRC1 recr,SRC1 TRFRET art,others
CN1/C(=C\C=C\C2=[N+](C)c3ccc4ccccc4c3C2(C)C)C(C)(C)c2ccccc21,3050,84.3,x,69.6,42.0,x,PPARg SRC2 conf=49.4;PPARg SRC1 conf=39.0;PPARg SRC3 ag=37.2
COc1ccc(-c2cc(=Nc3ccccc3)c3cc(C)ccc3o2)cc1,n,n,n,n,n,2615,
COc1ccc(NP(=O)(Oc2ccccc2OC)Oc2ccccc2OC)cc1,n,n,n,26.8,n,n,PPARg SRC2 conf=n;PPARg SRC1 conf=24.6;PPARg SRC3 ag=n
COc1ccc(CC2(CCc3ccncc3)C(=O)NC(=O)NC2=O)cc1OC,n,n,n,n,n,n,
Cn1c(=O)cc(SCC(=O)N2CCC3(CC2)OCCO3)c2ccc(Cl)cc21,2539,73.4,x,78.6,50.2,x,PPARg SRC2 conf=28.0;PPARg SRC1 conf=n;PPARg SRC3 ag=n
O=C1/C(=C/c2cc3c(cc2Cl)OCO3)N2CCC1CC2,n,n,n,n,n,n,
O=[N+]([O-])[N-][n+]1cnn(Cc2ccccc2)c1,n,n,n,n,n,n,
O=C(CSc1ccccc1)N1CCC2(CC1)OCCO2,n,n,x,n,n,x,
COC(=O)c1ccccc1-n1c(C)nc2ccccc2c1=O,n,n,x,n,n,x,
CCCCCCn1c(O)c(C=Nc2c(C)n(C)n(-c3ccccc3)c2=O)c(=O)[nH]c1=O,n,25.1,x,n,n,x,
